In PubChem BioAssay (Tox21):
Where “and” joins values, the source holds several entries; their conditions need not be identical. Identical values can stand only once. Results filed as inconclusive are left out. A structure can be active in one record and inactive in another. Calls of active or inactive are those of the source. Calls come from the whole dose curve; as a rule, active = well fitted curve in the direction sought with a large enough effect in the repeat runs; inconclusive = weak or mixed curves; inactive = no such curve, though single readings can be large; an effect the other way counts as inactive or inconclusive.

Legend:
[1] = qHTS RealTime-Glo MT Cell Viability Assay in HEK293 cells - 0 hour (AID 1224880); note: top concentration of the series differs between compounds; nearly all actives have a fitted effect of over 45% in size
Procedure, shortened: (§1)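 Real-time viability in HEK293: signal arises when living cells convert a prosubstrate for NanoLuc in the medium, so luminescence tracks viable cell number. Compound (23 nL, DMSO) added 5 h post-seeding; kinetic reads at 0–40 h, 37 C.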

[2] = A CellTox Green Cytotoxicity Assay to monitor cytotoxicity in HEK293 cells - 32 hour (AID 1224881); note: nearly all actives have a fitted effect of over 40% in size; note: potency is the fitted concentration of half-maximal effect
Procedure, shortened: (§2)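 Cells (HEK293, 600/well) and dye reagent are dispensed together. After 5 h at 37 C, 23 nL compound is pinned in. Plates stay at 37 C for 40 h with fluorescence read at 0h, 8h, 16h, 24h, 32h and 40h.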

[3] = A CellTox Green Cytotoxicity Assay to monitor cytotoxicity in HepG2 cells - 0 hour (AID 1224882); note: nearly all actives have a fitted effect of over 35% in size; note: potency is the fitted concentration of half-maximal effect
Procedure, shortened: (§3)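 Cells and non-lytic dye reagent are dispensed together (600 HepG2 cells/well) and incubated 5 h before DMSO compound transfer. Kinetic fluorescence is then recorded in the same wells during 40 h at 37 C.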

[4] = A CellTox Green Cytotoxicity Assay to monitor cytotoxicity in HepG2 cells - 32 hour (AID 1224883); note: nearly all actives have a fitted effect of over 50% in size; note: potency is the fitted concentration of half-maximal effect
Procedure, shortened: as §3

[5] = A CellTox Green Cytotoxicity Assay to monitor cytotoxicity in HEK293 cells - 8 hour (AID 1224884); note: nearly all actives have a fitted effect of over 35% in size; note: potency is the fitted concentration of half-maximal effect
Procedure, shortened: as §2

[6] = qHTS RealTime-Glo MT Cell Viability Assay in HEK293 cells - 24 hour (AID 1224886); note: nearly all actives have a fitted effect of over 50% in size; note: potency is the fitted concentration of half-maximal effect
Procedure, shortened: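 Viability tracked continuously by luminescence as live cells reduce a prosubstrate for NanoLuc; HEK293 cells preincubated 5 h, compound-treated at 37 C, and read at 0, 8, 16, 24, 32 and 40 h.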

[7] = qHTS RealTime-Glo MT Cell Viability Assay in HEK293 cells - 8 hour (AID 1224887); note: nearly all actives have a fitted effect of over 50% in size; note: potency is the fitted concentration of half-maximal effect
Procedure, shortened: as §1

[8] = A CellTox Green Cytotoxicity Assay to monitor cytotoxicity in HEK293 cells - 16 hour (AID 1224888); note: nearly all actives have a fitted effect of over 35% in size
Procedure, shortened: as §2

[9] = qHTS RealTime-Glo MT Cell Viability Assay in HepG2 cells - 0 hour (AID 1224889); note: nearly all actives have a fitted effect of over 50% in size
Procedure, shortened: (§4)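 Viability was tracked continuously by NanoLuc luminescence from prosubstrate reduced by living HepG2 cells, at successive time points over 40 h of compound exposure. Cells with reagent were preincubated 5 h at 37 °C before compound addition.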

[10] = qHTS RealTime-Glo MT Cell Viability Assay in HepG2 cells - 16 hour (AID 1224885); note: nearly all actives have a fitted effect of over 50% in size
Procedure, shortened: as §4

Measured: Potency

CC1(C)C(O)C(C)(C)C1O (centres undefined)
inactive: [1] | [2] | [3] | [4] | [5] | [6] | [7] | [8] | [9]

CCn1ccnc1CC1COc2ccccc2O1 (centres undefined)
inactive: [1] | [2] | [3] | [4] | [5] | [6] | [7] | [8] | [9]

CN1CC(=O)NC1=N
inactive: [1] | [2] | [3] | [4] | [5] | [6] | [7] | [8] | [9]

OCCOc1ccc(OCCO)cc1
inactive: [1] | [2] | [3] | [5] | [10] | [6] | [7] | [8] | [9]

O=c1n(CCO)c(=O)n(CCO)c(=O)n1CCO
inactive: [1] | [6] | [7] | [9]
inactive and 38.9 µM (active): [2] | [4]
inactive and 43.6 µM (active): [3] | [5]

C[N+](C)(C)CCCCCC[N+](C)(C)C
inactive: [1] | [2] | [3] | [5] | [10] | [6] | [7] | [8] | [9]

C[N+](C)(C)CC(O)CC(=O)[O-] (centres undefined)
inactive: [1] | [2] | [3] | [5] | [10] | [6] | [7] | [8] | [9]

CCOC(C)(C)C
inactive: [1] | [2] | [3] | [5] | [10] | [6] | [7] | [8] | [9]

CC(C)(CC(=O)O)C(=O)O
inactive: [1] | [2] | [3] | [5] | [10] | [6] | [7] | [8] | [9]

COC(=O)CCSCCC(=O)OC
inactive: [1] | [2] | [3] | [4] | [5] | [6] | [7] | [8] | [9]

CC/C=C\CC/C=C/CO
inactive: [1] | [2] | [3] | [5] | [10] | [6] | [7] | [8] | [9]

CCCCNC(=O)NCCCC
inactive: [1] | [2] | [3] | [5] | [10] | [6] | [7] | [8] | [9]

O=C(O)COc1nn(Cc2ccccc2)c2ccccc12
inactive: [1] | [2] | [3] | [4] | [5] | [6] | [7] | [8] | [9]

CC(C)(c1ccc(O)cc1)c1ccc(O)cc1
inactive: [1] | [2] | [3] | [4] | [5] | [8] | [9]

CCc1cccc2c(CCO)c[nH]c12
inactive: [1] | [2] | [3] | [4] | [5] | [6] | [7] | [8] | [9]

C=C(C)CS(=O)(=O)O
inactive: [1] | [2] | [3] | [4] | [5] | [6] | [7] | [8] | [9]

O=C(CCCN1CCC(O)(c2cccc(C(F)(F)F)c2)CC1)c1ccc(F)cc1
inactive: [1] | [2] | [3] | [5] | [10] | [8] | [9]
active: [6] 16.9 µM | [7] 15.1 µM

FC1(F)C(F)(F)C(F)(F)C2(F)C(F)(F)C(F)(F)C(F)(F)C(F)(F)C2(F)C1(F)F (centres undefined)
inactive: [1] | [2] | [3] | [5] | [10] | [6] | [7] | [8] | [9]

Nc1cc(=O)[nH]c(N)n1
inactive: [1] | [2] | [3] | [4] | [5] | [6] | [7] | [8] | [9]

O=C1CCCC(=O)C1
inactive: [1] | [2] | [3] | [5] | [10] | [6] | [7] | [8] | [9]

CCC(C)C1CCCCC1=O (centres undefined)
inactive: [1] | [2] | [3] | [5] | [10] | [6] | [7] | [8] | [9]

C=C1CC[C@H]2C[C@@H]1C2(C)C
inactive: [1] | [2] | [3] | [5] | [10] | [6] | [7] | [8] | [9]

CC(C[N+](C)(C)C)OC(N)=O (centres undefined)
inactive: [1] | [2] | [3] | [5] | [10] | [6] | [7] | [8] | [9]
